# Experiments:
# Settings in all cases: concentration: 1 μM, replicates: in singlicate; n = 1
# CDK8 = tested on: CDK8
# CDK9 = tested on: CDK9
# CDKL1 = tested on: CDKL1
# CDKL2 = tested on: CDKL2
# CDKL3 = tested on: CDKL3
# CDKL5 = tested on: CDKL5
# CHEK1 = tested on: CHEK1
# CHEK2 = tested on: CHEK2
# CIT = tested on: CIT
# CLK1 = tested on: CLK1
# CLK2 = tested on: CLK2
# CLK3 = tested on: CLK3
# CLK4 = tested on: CLK4
# CSF1R-autoinhibited = tested on: CSF1R-autoinhibited
# CSF1R = tested on: CSF1R
# CSK = tested on: CSK
# CSNK1A1L = tested on: CSNK1A1L
# CSNK1A1 = tested on: CSNK1A1
# CSNK1D = tested on: CSNK1D
# CSNK1E = tested on: CSNK1E
# 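Further: KINOMEscan kinase panel screen.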
Structure (SMILES),%Inh (CDK8) [%],%Inh (CDK9) [%],%Inh (CDKL1) [%],%Inh (CDKL2) [%],%Inh (CDKL3) [%],%Inh (CDKL5) [%],%Inh (CHEK1) [%],%Inh (CHEK2) [%],%Inh (CIT) [%],%Inh (CLK1) [%],%Inh (CLK2) [%],%Inh (CLK3) [%],%Inh (CLK4) [%],%Inh (CSF1R-autoinhibited) [%],%Inh (CSF1R) [%],%Inh (CSK) [%],%Inh (CSNK1A1L) [%],%Inh (CSNK1A1) [%],%Inh (CSNK1D) [%],%Inh (CSNK1E) [%]
CCn1c(-c2nonc2N)nc2c(-c3ccccc3)ncc(OCCCN)c21.O=C(O)C(F)(F)F.O=C(O)C(F)(F)F [GSK260205],1,0,7,31,0,0,0,0,98.9,14,0,5,4,0,2,0,46,69,94.2,98.7
CC(C)NCC(Cc1ccccc1)NC(=O)c1cc(Br)c(-c2ccnc3[nH]ccc23)s1.Cl.Cl (stereo not shown) [GSK1383281],34,0,17,11,0,0,0,39,53,40,44,22,25,0,46,6,5,0,26,33
CC(C)c1nc(-c2cccc(NS(=O)(=O)c3c(F)cccc3F)c2)c(-c2ccnc(Nc3ccc(N4CCOCC4)nc3)n2)s1.Cl [GSK1723980],6,75,74,98.9,24,97.8,0,13,97.5,0,0,0,0,0,52,96.5,0,95.1,0,10
CC(C)c1nc(-c2ccc(F)c(NS(=O)(=O)c3c(F)cccc3F)c2)c(-c2ccnc(Nc3ccc(N4CCOCC4)nc3)n2)s1 [GSK1804250],28,1,22,99.3,0,88,0,49,81,7,9,6,21,14,94.5,97.4,19,10,33,36
Cc1cccc(Nc2nc(NCCN)ncc2C(N)=O)c1 [GSK1292139],37,0,0,7,0,0,82,75,80,23,22,47,0,23,88,22,76,72,52,84
Cn1cc(-c2cnc(N)c3c(-c4ccc5c(c4)CCN5C(=O)Cc4ccccc4)csc23)cn1 [GSK2593074],19,0,9,0,4,0,9,0,0,15,19,0,0,39,99.9,20,0,21,0,1
COc1ccc(C2=C(Nc3cccc(O)c3)C(=O)NC2=O)cc1 [SB-390766],0,0,0,7,32,3,2,0,4,86,84,22,85,0,0,15,7,0,94,20
Fc1cc(Cl)ccc1Nc1ccnc2cc(-c3ccc(CN4CCOCC4)o3)ccc12 [GW560109],0,0,0,58,0,0,12,46,43,17,0,0,15,7,94.2,33,0,11,19,4
COc1cc(Nc2nccc(N3CCC(NC(=O)Nc4ccc5c(c4)OCO5)C3)n2)cc(OC)c1OC (stereo not shown) [GSK1379766],46,0,0,41,0,0,0,4,0,25,0,2,0,0,41,0,0,0,0,20
CCNC(=O)/C=C/c1n[nH]c2cc(Sc3ccccc3C(=O)NC)ccc12,20,13,17,26,17,15,0,0,0,17,0,14,3,36,99.8,3,0,21,0,18
Cc1ccc(NC(=O)c2ccc(Cl)c(Cl)c2)cc1-c1ccc(C(=O)Nc2ccncc2)cc1 [GSK1398460],0,2,1,13,0,4,22,0,97.6,39,0,17,17,7,99.9,1,8,0,7,18
Cl.O=C(Nc1ccc(Oc2ccc3[nH]c(NC(=O)c4ccco4)nc3c2)cc1)Nc1cc(C(F)(F)F)ccc1F [GW683134],86,5,8,85,0,0,21,0,96.7,63,0,0,61,0,99.8,0,0,2,10,0
Cc1ccc(NC(=O)c2cccc(N3CCCCC3)c2)cc1-c1ccc(C(=O)NCC2CC2)cc1 [GSK1917008],10,0,7,16,0,7,100,0,86,22,1,0,32,0,45,0,18,20,27,21
CC(C)(C)c1ccc(C(=O)Nc2cn3cc(-n4ccnc4)ccc3n2)cc1,5,3,29,0,18,7,0,0,44,92.4,79,16,84,0,46,0,34,60,84,70
Cc1ccc(O)cc1Nc1ccnc2cc(-c3ccc(CN4CCCCC4)o3)ccc12 [GW557777],0,0,7,0,5,0,13,0,40,24,0,0,0,0,96.7,82,44,84,27,34
Cl.Cl.NC(CNC(=O)c1cc(Br)c(-c2ccnc3[nH]ccc23)s1)c1ccccc1 (stereo not shown) [GSK1322949],60,15,12,26,0,5,0,46,98.1,90.9,88,73,91.5,7,29,0,47,87,89,90.8
Cc1nn2c(=O)cc(N3CCO[C@H](C)C3)nc2n1Cc1cccc(Cl)c1Cl [GSK2373693],0,2,1,11,0,0,26,0,21,55,31,4,59,0,6,56,0,16,69,25
